Test [1] has as its target Bile acid receptor (Homo sapiens) (UniProt Q96RI1). Nature of the test: ATG_IR1_CIS: Attagene CIS-FACTORIAL HepG2 Assay for human Nuclear Receptor Subfamily 1 Group H Member 4 (NR1H4), IR1 submotif (AID 2282946). The conditions noted are these: IR1 reporter transcription, actives raise or lower the signal. The gist of the method:
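Cells (human HepG2) carry transiently transfected cis-promoter reporter transcription units. Compounds are incubated 24 h, total RNA is reverse-transcribed and amplified, and labelled fragments are resolved by capillary electrophoresis. Curves use DMSO as baseline.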

Test [2] is described as follows: ATG_GRE_CIS: Attagene CIS-FACTORIAL HepG2 Assay for human Glucocorticoid Response Elements (GRE) (AID 2282947). The following applies: HepG2 GRE cis-reporter, Attagene multiplex mRNA; actives raise or lower the signal. In outline:
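Assay uses human hepatoma HepG2 cells transfected with cis-promoter reporter units, exposed 24 h. mRNA from reporters detected by RT-PCR plus capillary electrophoresis; DMSO serves as negative control and baseline.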

Test [3] can be described thus: ATG_ISRE_CIS: Attagene CIS-FACTORIAL HepG2 Assay for human Interferon Regulatory Factor 1 (IRF1) binding to an Interferon-Stimulated Response Element (ISRE) (AID 2282948). The conditions noted are these: HepG2 ISRE cis-reporter (Attagene), mRNA transcription readout; actives raise or lower the signal. The gist of the method: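 HepG2 cells transiently transfected with multiplexed cis-promoter reporter units; after 24 h compound exposure, reporter mRNA quantified by RT-PCR, FAM labelling, HpaI digestion and capillary electrophoresis. Bidirectional fit versus DMSO baseline.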

Test [4] can be described thus: ATG_M_32_CIS: Attagene CIS-FACTORIAL HepG2 Assay for M32 Transcription Factor (Internal Marker) (AID 2282949).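 Note: background control marker of the multiplexed CIS panel rather than a real target.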 The following applies: HepG2 Attagene cis-factorial M32 reporter, mRNA; actives raise or lower the signal. The gist of the method:
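Internal background marker read-out: RT-PCR/capillary electrophoresis fluorescence of reporter transcripts from transiently transfected HepG2 cells after 24 h chemical exposure. Activity fitted bidirectionally relative to DMSO negative control.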

The target in test [5] is Hypoxia-inducible factor 1-alpha (Homo sapiens) (UniProt Q16665). Put plainly: ATG_HIF1a_CIS: Attagene CIS-FACTORIAL HepG2 Assay for human Hypoxia Inducible Factor 1 (HIF1A) (AID 2282951). The conditions noted are these: HepG2 Attagene cis-factorial HIF1a reporter transcription; actives raise or lower the signal. The gist of the method: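 HepG2, transient cis-reporter library, 24 h dosing. RNA → RT (oligo dT) → PCR → 6-FAM primer extension → HpaI → CE. Bidirectional curve fit vs DMSO.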
Sequence of Hypoxia-inducible factor 1-alpha (Homo sapiens) (Q16665 whole entry, looked up): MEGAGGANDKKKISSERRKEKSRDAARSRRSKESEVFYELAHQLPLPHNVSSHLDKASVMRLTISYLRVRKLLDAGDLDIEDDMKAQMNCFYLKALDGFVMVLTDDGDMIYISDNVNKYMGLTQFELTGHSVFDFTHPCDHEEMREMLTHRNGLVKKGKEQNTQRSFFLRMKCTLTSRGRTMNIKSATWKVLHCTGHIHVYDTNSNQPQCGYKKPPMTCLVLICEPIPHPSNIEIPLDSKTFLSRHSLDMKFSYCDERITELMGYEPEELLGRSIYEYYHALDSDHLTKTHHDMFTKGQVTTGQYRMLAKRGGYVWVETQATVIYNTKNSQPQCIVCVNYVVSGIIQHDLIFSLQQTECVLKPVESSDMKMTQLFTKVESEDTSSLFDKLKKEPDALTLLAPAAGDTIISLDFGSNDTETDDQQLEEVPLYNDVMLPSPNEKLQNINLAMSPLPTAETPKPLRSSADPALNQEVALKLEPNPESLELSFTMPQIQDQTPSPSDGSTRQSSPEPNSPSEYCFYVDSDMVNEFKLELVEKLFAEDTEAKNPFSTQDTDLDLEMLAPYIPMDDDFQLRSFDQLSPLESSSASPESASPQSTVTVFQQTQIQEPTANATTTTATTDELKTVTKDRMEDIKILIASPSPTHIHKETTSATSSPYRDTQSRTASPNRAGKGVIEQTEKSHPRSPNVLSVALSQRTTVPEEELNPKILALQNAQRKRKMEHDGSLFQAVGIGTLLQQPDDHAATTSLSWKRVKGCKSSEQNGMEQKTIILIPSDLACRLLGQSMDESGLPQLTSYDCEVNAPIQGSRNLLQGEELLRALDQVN

Test [6] has as its target Hepatocyte nuclear factor 6 (Homo sapiens) (UniProt Q9UBC0). Nature of the test: ATG_HNF6_CIS: Attagene CIS-FACTORIAL HepG2 Assay for human Hepatocyte Nuclear Factor 6 (HNF6) (AID 2282952). The following applies: HepG2 Attagene cis-factorial HNF6 reporter transcription; actives raise or lower the signal. In outline:
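Cells are HepG2 carrying transiently transfected cis-promoter reporter units. Treatment lasts 24 h, after which reporter transcripts are reverse-transcribed, amplified, FAM-labelled and sized by capillary electrophoresis. DMSO serves as baseline.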

The target of test [7] is Heat shock factor protein 1 (Homo sapiens) (UniProt Q00613). Nature of the test: ATG_HSE_CIS: Attagene CIS-FACTORIAL HepG2 Assay for human Heat Shock Transcription Factor 1 (HSE) (AID 2282953). The following applies: HepG2 HSE cis-reporter, Attagene RNA transcription; actives raise or lower the signal. The gist of the method:
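HepG2 cells transfected with cis-promoter reporter units sensing endogenous transcription factor activity; reporter mRNA quantified 24 h post-dose by RT-PCR and capillary electrophoresis of 6-FAM-labelled products. Bidirectional fitting against DMSO.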

A short description of test [8]: ATG_MRE_CIS: Attagene CIS-FACTORIAL HepG2 Assay for human Metal Responsive Element (MRE) (AID 2282954). The following applies: HepG2 MRE cis-reporter transcription, Attagene multiplex; actives raise or lower the signal. The gist of the method:
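After a 24 h chemical exposure, transiently transfected HepG2 cells yield RNA whose reporter sequences are amplified, FAM-labelled and sized by capillary electrophoresis. Curves are fitted bidirectionally relative to DMSO.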

For test [9], the target named is Paired box protein Pax-6 (Homo sapiens) (UniProt P26367). Nature of the test: ATG_Pax6_CIS: Attagene CIS-FACTORIAL HepG2 Assay for human Paired Box 6 (PAX6) (AID 2282956). The conditions noted are these: HepG2 CIS-FACTORIAL PAX6 reporter transcription, RNA readout; actives raise or lower the signal. The gist of the method:
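HepG2 cells transiently transfected with multiplexed cis-promoter reporter units (endogenous TF activity) were dosed for 24 h. Reporter mRNA was quantified by RT-PCR, 6-FAM labeling, HpaI digestion and capillary electrophoresis; bidirectional fitting versus DMSO baseline.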

Test [10] can be described thus: ATG_RORE_CIS: Attagene CIS-FACTORIAL HepG2 Assay for human RAR-related Orphan Receptor Element (RORE) (AID 2282959). The conditions noted are these: HepG2 Attagene cis-factorial RORE reporter, mRNA; actives raise or lower the signal. The gist of the method: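 Multiplexed reporter assay measuring mRNA induction from a cis promoter element in transiently transfected HepG2 cells after 24 h treatment. Detection via RT-PCR and capillary electrophoresis fluorescence; DMSO serves as baseline.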

Test [11] can be described thus: ATG_Sox_CIS: Attagene CIS-FACTORIAL HepG2 Assay for human SRY-box transcription factor (SOX) (AID 2282960). The following applies: HepG2 Attagene cis-factorial SOX reporter, mRNA; actives raise or lower the signal. The gist of the method: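 Cells were transfected with reporter constructs under cis-regulatory promoters, then exposed to chemicals for 24 h. Reporter transcripts were quantified by fluorescence after RT-PCR and capillary electrophoresis; activity was fitted in both directions against DMSO.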

Test [12] deals with Transcription factor Sp1 (Homo sapiens) (UniProt P08047). Put plainly: ATG_Sp1_CIS: Attagene CIS-FACTORIAL HepG2 Assay for human Specificity Protein 1 (Sp1) (AID 2282961). The following applies: HepG2 Sp1 cis-reporter transcription, actives raise or lower the signal. In outline: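 Measures mRNA induction of an Sp1-linked reporter in HepG2 cells 24 h post-dosing. Multiplexed reporters read by RT-PCR and capillary electrophoresis; DMSO serves as negative control and baseline.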
Sequence of Transcription factor Sp1 (Homo sapiens) (P08047 whole entry, looked up): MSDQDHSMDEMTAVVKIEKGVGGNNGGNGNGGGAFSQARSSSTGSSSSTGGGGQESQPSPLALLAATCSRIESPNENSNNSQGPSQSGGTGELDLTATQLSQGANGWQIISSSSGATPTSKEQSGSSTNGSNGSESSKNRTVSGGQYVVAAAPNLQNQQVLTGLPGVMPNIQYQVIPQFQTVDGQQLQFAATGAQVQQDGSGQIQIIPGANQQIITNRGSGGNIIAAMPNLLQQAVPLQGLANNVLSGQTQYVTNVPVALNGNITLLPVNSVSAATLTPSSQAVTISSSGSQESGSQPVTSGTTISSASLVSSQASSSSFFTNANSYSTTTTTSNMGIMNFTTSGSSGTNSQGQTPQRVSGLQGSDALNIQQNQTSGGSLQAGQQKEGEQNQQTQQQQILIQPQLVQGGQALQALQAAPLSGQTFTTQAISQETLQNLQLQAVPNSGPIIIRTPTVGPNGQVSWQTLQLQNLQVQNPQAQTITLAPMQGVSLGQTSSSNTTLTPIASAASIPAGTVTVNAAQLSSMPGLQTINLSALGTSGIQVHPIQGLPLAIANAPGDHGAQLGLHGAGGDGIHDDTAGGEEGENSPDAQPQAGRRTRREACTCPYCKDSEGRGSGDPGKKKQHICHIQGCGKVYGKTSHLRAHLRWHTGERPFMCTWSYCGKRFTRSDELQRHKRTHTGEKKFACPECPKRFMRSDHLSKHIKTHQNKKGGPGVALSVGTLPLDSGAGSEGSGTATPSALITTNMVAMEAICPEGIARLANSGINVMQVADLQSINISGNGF

Test [13] has as its target Signal transducer and activator of transcription 3 (Homo sapiens) (UniProt P40763). Nature of the test: ATG_STAT3_CIS: Attagene CIS-FACTORIAL HepG2 Assay for human Signal Transducer and Activator of Transcription 3 (STAT3) (AID 2282963). The following applies: HepG2, Attagene cis-factorial STAT3 reporter transcription; actives raise or lower the signal. In outline: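 After a 24 h compound incubation, total RNA from MRTU-transfected HepG2 cells was converted to cDNA and reporter sequences PCR-amplified, labelled and profiled by capillary electrophoresis. Gain and loss of signal were referenced to DMSO.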

The nature of test [14]: ATG_TCF_b_cat_CIS: Attagene CIS-FACTORIAL HepG2 Assay for human T-Cell-Factor with beta-catenin (TCF/b-cat) (AID 2282965). The following applies: HepG2 TCF/beta-catenin cis-reporter transcription, actives raise or lower the signal. In outline: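 Endogenous transcription factor activity is captured through cis-promoter reporter constructs transiently introduced into human HepG2 liver cells. Induced reporter mRNA is measured after 24 h and fitted bidirectionally relative to DMSO.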

Test [15] is described as follows: ATG_M_06_CIS: Attagene CIS-FACTORIAL HepG2 Assay for M06 Transcription Factor (Internal Marker) (AID 2282950). The conditions noted are these: HepG2 Attagene CIS-FACTORIAL M06 internal marker reporter; actives raise or lower the signal. The gist of the method: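 Internal background marker within multiplexed cis-reporter HepG2 system. Cells transiently transfected, dosed 24 h; reporter mRNA measured by RT-PCR, HpaI digestion and capillary electrophoresis. Bidirectional fit relative to DMSO.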

Test [16] in a line: ATG_PBREM_CIS: Attagene CIS-FACTORIAL HepG2 Assay for human Phenobarbital-responsive Enhancer Module (PBREM) (AID 2282955). The following applies: HepG2 PBREM cis-reporter, Attagene multiplexed transcription; actives raise or lower the signal. In outline: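 HepG2, transient MRTU transfection, 24 h dosing; RNA → oligo(dT) RT → PCR → 6-FAM extension → HpaI → CE. Bidirectional fit vs DMSO.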

A short description of test [17]: ATG_PXRE_CIS: Attagene CIS-FACTORIAL HepG2 Assay for human Pregnane X Receptor Element (PXRE) (AID 2282957). The following applies: HepG2 Attagene CIS-FACTORIAL PXRE reporter, mRNA; actives raise or lower the signal. In outline: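 Multiplexed cis-reporter assay in transiently transfected human HepG2 cells; 24 h chemical exposure. Reporter transcripts quantified by RT-PCR with fluorescent labeling and capillary electrophoresis.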

The nature of test [18]: ATG_PPRE_CIS: Attagene CIS-FACTORIAL HepG2 Assay for human Peroxisome Proliferator-activated Response Element (PPRE) (AID 2282958). The following applies: HepG2 PPRE cis-element reporter, Attagene transcription factor profiling; actives raise or lower the signal. The gist of the method:
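Transcript-level reporter induction in transfected HepG2 cells after 24 h chemical exposure, quantified by fluorescence from RT-PCR products separated by capillary electrophoresis.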

The nature of test [19]: ATG_SREBP_CIS: Attagene CIS-FACTORIAL HepG2 Assay for human Sterol Regulatory Element Binding (SREBP) (AID 2282962). The conditions noted are these: HepG2 Attagene cis-factorial SREBP reporter, mRNA; actives raise or lower the signal. The gist of the method:
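HepG2 cells transiently transfected with multiplexed cis-element reporter units report endogenous transcription factor activity. After 24 h of chemical exposure, reporter mRNA was quantified by RT-PCR, 6-FAM labelling, HpaI digestion and capillary electrophoresis; bidirectional fits used DMSO as baseline.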

The nature of test [20]: ATG_TA_CIS: Attagene CIS-FACTORIAL HepG2 Assay for human TA Basal Promoter (AID 2282964). The conditions noted are these: HepG2 Attagene CIS-factorial TA basal promoter reporter; actives raise or lower the signal. In outline: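 HepG2 cells transiently transfected with multiple reporter units under cis promoter elements, reporting endogenous transcription factor activity; this endpoint tracks the TA basal promoter as background control. Reporter mRNA after 24 h dosing measured by RT-PCR/capillary electrophoresis; bidirectional fits versus DMSO.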

The source made the active and inactive calls. Rule for the calls: active = hit-call score of the fitted dose curve at least 0.9, where 1 is the maximum; inactive = score below 0.9.

Sequence of Hepatocyte nuclear factor 6 (Homo sapiens) (Q9UBC0 whole entry, looked up): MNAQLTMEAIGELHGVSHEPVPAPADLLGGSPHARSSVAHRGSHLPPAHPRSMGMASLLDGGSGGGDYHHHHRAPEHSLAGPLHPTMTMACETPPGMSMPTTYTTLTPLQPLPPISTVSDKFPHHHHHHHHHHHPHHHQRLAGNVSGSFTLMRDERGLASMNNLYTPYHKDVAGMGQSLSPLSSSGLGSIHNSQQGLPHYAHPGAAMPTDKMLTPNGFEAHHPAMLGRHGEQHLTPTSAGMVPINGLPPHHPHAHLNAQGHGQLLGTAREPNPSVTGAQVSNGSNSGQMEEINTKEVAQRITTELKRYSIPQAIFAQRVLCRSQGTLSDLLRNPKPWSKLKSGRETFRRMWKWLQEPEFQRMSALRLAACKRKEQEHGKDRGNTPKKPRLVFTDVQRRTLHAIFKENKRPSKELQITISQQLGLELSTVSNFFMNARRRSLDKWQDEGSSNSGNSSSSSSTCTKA
Sequence of Paired box protein Pax-6 (Homo sapiens) (P26367 whole entry, looked up): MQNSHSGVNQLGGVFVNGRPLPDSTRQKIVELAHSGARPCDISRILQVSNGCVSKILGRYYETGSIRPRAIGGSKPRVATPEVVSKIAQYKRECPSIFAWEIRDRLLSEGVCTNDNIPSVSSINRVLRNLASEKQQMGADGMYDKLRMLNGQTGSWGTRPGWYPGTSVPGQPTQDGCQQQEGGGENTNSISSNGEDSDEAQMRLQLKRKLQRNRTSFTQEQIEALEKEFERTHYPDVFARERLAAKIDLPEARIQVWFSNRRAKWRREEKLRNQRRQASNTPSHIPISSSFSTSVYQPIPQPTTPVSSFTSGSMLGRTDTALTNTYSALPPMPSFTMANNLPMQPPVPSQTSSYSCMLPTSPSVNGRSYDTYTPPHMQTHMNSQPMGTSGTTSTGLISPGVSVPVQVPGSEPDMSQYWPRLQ
Sequence of Signal transducer and activator of transcription 3 (Homo sapiens) (P40763 whole entry, looked up): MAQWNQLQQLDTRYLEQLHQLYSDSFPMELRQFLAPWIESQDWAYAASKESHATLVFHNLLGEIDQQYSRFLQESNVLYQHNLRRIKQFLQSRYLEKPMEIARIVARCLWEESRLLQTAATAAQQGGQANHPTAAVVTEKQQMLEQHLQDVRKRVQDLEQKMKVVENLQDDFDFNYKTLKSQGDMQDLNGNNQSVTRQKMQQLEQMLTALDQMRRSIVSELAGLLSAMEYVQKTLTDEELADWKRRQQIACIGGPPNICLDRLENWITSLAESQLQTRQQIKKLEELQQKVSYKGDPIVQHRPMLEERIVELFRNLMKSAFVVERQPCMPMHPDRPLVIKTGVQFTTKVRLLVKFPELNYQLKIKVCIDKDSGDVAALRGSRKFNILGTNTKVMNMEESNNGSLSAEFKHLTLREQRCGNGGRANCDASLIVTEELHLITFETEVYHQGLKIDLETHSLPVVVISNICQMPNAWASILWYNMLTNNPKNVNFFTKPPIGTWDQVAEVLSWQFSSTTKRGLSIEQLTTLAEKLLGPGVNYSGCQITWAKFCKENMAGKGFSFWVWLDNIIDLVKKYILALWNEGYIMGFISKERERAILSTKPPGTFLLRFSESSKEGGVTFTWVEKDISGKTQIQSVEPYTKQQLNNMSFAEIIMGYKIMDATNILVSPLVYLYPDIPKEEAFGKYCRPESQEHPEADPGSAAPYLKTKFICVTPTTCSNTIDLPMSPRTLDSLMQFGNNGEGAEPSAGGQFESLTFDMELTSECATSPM
Sequence of Bile acid receptor (Homo sapiens) (Q96RI1 whole entry, looked up, the tested form may be a part): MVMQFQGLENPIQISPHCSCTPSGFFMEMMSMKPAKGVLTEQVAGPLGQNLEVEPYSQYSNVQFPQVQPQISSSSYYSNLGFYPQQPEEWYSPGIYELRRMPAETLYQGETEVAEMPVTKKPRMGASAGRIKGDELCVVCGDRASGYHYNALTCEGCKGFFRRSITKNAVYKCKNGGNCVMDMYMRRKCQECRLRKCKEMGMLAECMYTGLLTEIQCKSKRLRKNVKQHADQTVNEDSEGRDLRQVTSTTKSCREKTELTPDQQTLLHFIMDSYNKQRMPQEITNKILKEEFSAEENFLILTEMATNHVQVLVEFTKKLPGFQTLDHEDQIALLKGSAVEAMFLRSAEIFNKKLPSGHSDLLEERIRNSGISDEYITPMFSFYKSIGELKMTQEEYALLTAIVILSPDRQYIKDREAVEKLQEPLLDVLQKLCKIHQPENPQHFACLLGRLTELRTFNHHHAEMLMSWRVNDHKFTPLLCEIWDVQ
Sequence of Heat shock factor protein 1 (Homo sapiens) (Q00613 whole entry, looked up): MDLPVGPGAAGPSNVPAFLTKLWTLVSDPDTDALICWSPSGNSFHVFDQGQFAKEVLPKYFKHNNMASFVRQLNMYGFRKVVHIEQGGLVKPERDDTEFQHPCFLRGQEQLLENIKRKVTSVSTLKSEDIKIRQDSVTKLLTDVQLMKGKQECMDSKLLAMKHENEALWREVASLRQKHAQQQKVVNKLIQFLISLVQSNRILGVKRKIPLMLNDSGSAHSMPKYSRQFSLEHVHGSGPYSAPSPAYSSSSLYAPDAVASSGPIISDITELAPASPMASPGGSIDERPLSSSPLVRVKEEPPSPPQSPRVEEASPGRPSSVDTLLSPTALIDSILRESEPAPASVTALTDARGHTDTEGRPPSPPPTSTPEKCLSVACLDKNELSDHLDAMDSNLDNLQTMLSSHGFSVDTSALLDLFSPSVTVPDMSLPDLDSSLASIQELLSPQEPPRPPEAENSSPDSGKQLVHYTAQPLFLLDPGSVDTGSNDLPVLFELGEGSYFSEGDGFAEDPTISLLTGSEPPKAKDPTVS

Regarding `O=C1C=CC(=O)O1`, the compound was called inactive in [1], in test [2], in test [3], in [4], in test [5] and in test [6]. Moreover, the outcome in test [7], in [8], in [9], in test [10], in [11] and in test [12] was inactive. The outcome in [13] and in test [14] was inactive.

Take `O=S(=O)(O)c1ccccc1C=Cc1ccc(-c2ccc(C=Cc3ccccc3S(=O)(=O)O)cc2)cc1`: the compound was called inactive in [1], in test [2], in [4], in test [15], in [5] and in test [6]. For the same compound, the outcome in test [8], in test [16], in test [9], in [17], in test [18] and in [10] was inactive. The call in test [11], in [12], in [19], in test [13], in test [20] and in test [14] was inactive.

For orientation: AC50 means the concentration giving half of the maximal activity seen. On to `CCc1c(C(=O)O)c(=O)cnn1-c1ccc(Cl)cc1`, for which the compound was called inactive in [1], in [2], in test [4], in [15], in test [5] and in test [7]. The outcome in [8], in [9], in test [18], in test [10], in [11] and in test [12] was inactive. Moreover, the compound was classed as inactive in [19] and in [13]. In addition, in test [17], the AC50 is 52.3 µM (active).

Take `C=C(C)C(=O)OCCO`: the call in [1], in test [2], in test [4], in [15], in test [6] and in test [7] was inactive. The compound was classed as inactive in test [8], in [16], in test [9], in test [17], in [11] and in test [19]. The compound was classed as inactive in test [13], in [20] and in test [14].
